DT40 TDP1 no CPT: qHTS for Inhibitors of human tyrosyl-DNA phosphodiesterase 1 (TDP1): qHTS in cells in absence of CPT; AID 686978, 2013; Potency, µM (doses to about 46.2 µM), inactives show at the top dose activity change, negative = growth inhibition, actives largely listed as inhibitors; DT40 Tdp1-/- hTDP1 cells, no CPT, ATP luminescence, 48 h; 420,000 tested, 15% active; further: potency means the concentration at half of the fitted maximal effect; nearly all actives have a fitted effect of over 55% in size
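Seeded 400 DT40-hTDP1 cells/well (vehicle DMSO, no 20 nM CPT); pinned compounds; ≥48 hr at 37 °C; CellTiter-Glo luminescence as viability measure.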
HT1080NT lethal: kills 2HG-producing HT-1080-NT fibrosarcoma cells. HT-1080-NT fibrosarcoma viability, CellTiter-Glo ATP luminescence, 48 h. Potency, µM (titrated, usually from 46.1 µM), for inactives: at the highest dose activity, negative = less viability, actives largely listed as cytotoxic. 360,000 tested, 1.6% active;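 further: NT is the 2HG producing partner of a matched IDH1 knockdown line; potency means the concentration at half of the fitted maximal effect; 0% = DMSO-treated cells and -100% = media-only wells without cells; nearly all actives have a fitted effect of over 55% in size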
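HT-1080-NT fibrosarcoma cells (2HG-overproducing), 750 cells/well in RPMI with 5% FBS, dosed after 2 h and incubated 48 h at 37C. CellTiter-Glo luminescence normalized to DMSO and no-cell wells; concentration-response curves fitted and classed.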
HT1080 IDH1KD tx: toxicity to HT-1080 IDH1 knockdown cells (counter line); HT-1080 IDH1 knockdown viability, ATP luminescence, 48 h; Potency, µM (titrated, usually from 46.1 µM), inactives show top-dose activity, negative = toxicity, usual class: cytotoxic; 360,000 tested, 2% active; AID 686971;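 further: potency means the concentration at half of the fitted maximal effect; 0% = DMSO wells and -100% = cell-free medium wells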
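HT-1080-IDH1KD cells (IDH1 knocked down), 750/well in RPMI with 5% FBS, treated with compound 48 h at 37 degrees C. Viability by CellTiter-Glo luminescence, normalised to DMSO and no-cell wells; concentration-response curves classed.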
IL-1B inflam inh: inhibitors of inflammasome signaling (IL-1 beta secretion); THP-1 LPS/ATP IL-1B secretion, AlphaLISA, 16 h; active compounds read low; activity change, % at 57.5 µM; 360,000 tested, 4.7% active; in the data active means activity change below about -50%; inconclusive means mostly about -30% to -49%
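Secreted IL-1B measured by AlphaLISA bead assay after 16 h compound exposure of THP-1 cells; compounds (final up to 57.5 uM) added 1 h before LPS (250 ng/mL) and ATP (1.25 mM) stimulation; lower signal means less secretion.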
ALOX12 inh: inhibitors of human 12S-lipoxygenase ALOX12; purified 12hLO, xylenol orange hydroperoxide absorbance; Potency, µM (titrated, usually from 108 µM), inactives show top-dose activity change, negative = inhibition, most hits filed as inhibitors; 580,000 tested, 1.1% active; further: potency means the concentration at half of the fitted maximal effect
Target sequence (P18054 whole entry, looked up): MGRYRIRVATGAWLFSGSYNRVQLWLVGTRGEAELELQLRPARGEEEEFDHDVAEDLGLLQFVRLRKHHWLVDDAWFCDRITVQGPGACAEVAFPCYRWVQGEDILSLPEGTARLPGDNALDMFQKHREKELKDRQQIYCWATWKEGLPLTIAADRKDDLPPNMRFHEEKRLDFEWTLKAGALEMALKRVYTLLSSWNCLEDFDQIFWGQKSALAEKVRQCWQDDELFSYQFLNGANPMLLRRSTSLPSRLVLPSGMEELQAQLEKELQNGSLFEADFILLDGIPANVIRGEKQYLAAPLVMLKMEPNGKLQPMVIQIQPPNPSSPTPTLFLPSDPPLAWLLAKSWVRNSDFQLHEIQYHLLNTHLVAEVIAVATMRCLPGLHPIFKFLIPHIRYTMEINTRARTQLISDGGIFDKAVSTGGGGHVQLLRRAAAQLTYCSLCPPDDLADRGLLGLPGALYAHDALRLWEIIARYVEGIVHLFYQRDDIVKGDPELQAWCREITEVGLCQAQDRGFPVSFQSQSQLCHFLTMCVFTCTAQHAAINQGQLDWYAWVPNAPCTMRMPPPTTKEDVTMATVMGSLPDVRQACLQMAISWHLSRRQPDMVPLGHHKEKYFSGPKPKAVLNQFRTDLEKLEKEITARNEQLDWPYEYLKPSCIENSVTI
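Purified human 12hLO (150 nM final) in 25 mM Hepes, 0.01% Triton X-100, pH 7.0 was preincubated 15 min at room temperature with compound. Then 40 uM arachidonic acid was added, 30 min. Hydroperoxide was read by Fe-XO absorbance ratio 573/405 nm.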
DT40 TDP1 CPT: DT40-hTDP1 cell growth loss with CPT | chicken DT40 Tdp1-/-;hTDP1 cells + 20 nM CPT, ATP luminescence, 48 h | Potency, µM (titrated, usually from 46.2 µM), for the others: at the top dose activity change, negative = growth inhibition, actives largely listed as inhibitors | 420,000 tested, 12% active; further: potency means the concentration at half of the fitted maximal effect; nearly all actives have a fitted effect of over 55% in size
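Chicken DT40 Tdp1-/- cells stably complemented with human TDP1 were seeded at 400 cells/well in medium containing 20 nM camptothecin, exposed to pin-transferred compounds, and grown at 37 °C for at least 48 hr. Viability was read as ATP luminescence.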
Numbers without * were called inactive; [ ] = remark or other dose. Only a selection was taken, and hits are over-represented in it overall. Unless noted, the call rests on the fitted dose curve; in most records, active means well fitted curve in the direction sought with a large enough effect; inconclusive means small, poorly fitted or top-dose-only effect, or another doubt; inactive means no such curve, though single readings can be large; an effect the other way counts as inactive or inconclusive. Unless noted, on the % scale 0 is the no-effect control and ±100 the full control effect.

`COc1ccc(NC(=O)c2ncoc2-c2ccc(C)o2)c(OC)c1` gave ALOX12 inh -12%.
COCCCN(C(=S)Nc1c(C)cc(C)cc1C)C(C)c1ccccn1 (stereo not given) was read as DT40 TDP1 no CPT 21µM*, HT1080NT lethal 21%, HT1080 IDH1KD tx 11%, IL-1B inflam inh 1, ALOX12 inh inconclusive and DT40 TDP1 CPT inconclusive.
Cc1cc(C)cc(NC(=S)/C(=C(\[O-])c2ccc(Cl)cc2Cl)[n+]2ccccc2)c1 was read as DT40 TDP1 no CPT -26%, HT1080NT lethal 17%, HT1080 IDH1KD tx 0%, IL-1B inflam inh 16, ALOX12 inh 57% and DT40 TDP1 CPT inconclusive.
For CCOc1ccccc1CNC(=O)c1cnn(-c2ccc(C)cc2)c1-n1cccc1 the results were DT40 TDP1 no CPT 21µM*, ALOX12 inh -11% and DT40 TDP1 CPT inconclusive.
Screening O=C1c2ccccc2-c2onc3c(NCCO)cc(NC4CCCCC4)c1c23 returned DT40 TDP1 no CPT inconclusive, ALOX12 inh -17% and DT40 TDP1 CPT 18µM*.
For O=S1(=O)N=C(Nc2ccccc2)c2ccccc21 the results were ALOX12 inh -4%.
Cc1ccc(S(=O)(=O)N2CCC(=O)N(CCOC(=O)Nc3cc(C)cc(C)c3)CC2)cc1 was read as DT40 TDP1 no CPT inconclusive, HT1080NT lethal -6%, HT1080 IDH1KD tx 0%, IL-1B inflam inh -12, ALOX12 inh -13% and DT40 TDP1 CPT 16µM*.
`O=C(NC(Cc1ccccc1)C(=O)NCc1cccs1)c1ccco1` (stereo not given) gave ALOX12 inh -13%.
Screening Cc1ccc(CNC(=O)c2cc(S(=O)(=O)N3CCCCC3)cn2C)cc1 returned DT40 TDP1 no CPT 21µM*, ALOX12 inh -15% and DT40 TDP1 CPT inconclusive.
CCNC(=O)C1(C)CCN1CCS(=O)(=O)c1ccc(C)cc1 (stereo not given) was read as DT40 TDP1 no CPT -3%, HT1080NT lethal 8%, HT1080 IDH1KD tx inconclusive, IL-1B inflam inh 10, ALOX12 inh -25% and DT40 TDP1 CPT -8%.
Screening Cc1ccc2cc(C(c3nnnn3CC3CCCO3)N3CCc4ccccc4C3)c(=O)[nH]c2c1 (stereo not given) returned DT40 TDP1 no CPT inconclusive, HT1080NT lethal 1%, HT1080 IDH1KD tx 0%, IL-1B inflam inh -22, ALOX12 inh -22% and DT40 TDP1 CPT -29%.
Screening COC(=O)c1ccc2nc(-c3ccc(F)cc3)c(Cc3ccsc3)n2c1 returned DT40 TDP1 no CPT 18µM*, HT1080NT lethal 12%, HT1080 IDH1KD tx 11%, IL-1B inflam inh 25, ALOX12 inh 7.1µM* and DT40 TDP1 CPT inconclusive.
COc1ccc(OC)c(CCNC(=O)c2cnn(-c3ccc(C)cc3C)c2C2CCN(C(=O)OC(C)(C)C)CC2)c1 was read as DT40 TDP1 no CPT 15µM*, ALOX12 inh -30% and DT40 TDP1 CPT 4.6µM*.
Screening CCN(CC)CCCN(C(=O)c1ccccc1C)c1nc(-c2ccc(OC)cc2)cs1 returned DT40 TDP1 no CPT 23µM*, HT1080NT lethal -26%, HT1080 IDH1KD tx -22%, IL-1B inflam inh -21, ALOX12 inh inconclusive and DT40 TDP1 CPT inconclusive.
Screening COc1ccc(NC(=O)C2CCCN(S(=O)(=O)c3ccc(F)cc3)C2)cc1 (stereo not given) returned DT40 TDP1 no CPT 15µM*, ALOX12 inh -23% and DT40 TDP1 CPT 15µM*.
O=c1[nH]c(=S)[nH]cc1Oc1ccc(Cl)cc1 was read as DT40 TDP1 no CPT -15%, HT1080NT lethal 6%, HT1080 IDH1KD tx 6%, IL-1B inflam inh 10, ALOX12 inh inconclusive and DT40 TDP1 CPT -26%.
`CN(C)c1ccc(C=O)cc1` gave DT40 TDP1 no CPT 10%, ALOX12 inh 8% and DT40 TDP1 CPT -8%.
Cc1nn(C)c(C)c1CCC(=O)N[C@@H]1CN(Cc2ccccc2)C[C@H]1CN(C)C was read as ALOX12 inh 73%.
COC(=O)c1cccc(NS(=O)(=O)c2ccc(OC)cc2)c1C was read as DT40 TDP1 no CPT 6.5µM*, HT1080NT lethal 12µM*, HT1080 IDH1KD tx -23%[9.24 µM], IL-1B inflam inh 33, ALOX12 inh 1% and DT40 TDP1 CPT 5.2µM*.
`COC(=O)c1ccc(C2NC(C(=O)O)CS2)cc1` (stereo not given) gave DT40 TDP1 no CPT -27%, HT1080NT lethal -4%, HT1080 IDH1KD tx 3%, IL-1B inflam inh 11, ALOX12 inh 0% and DT40 TDP1 CPT -20%.
For O=C(c1cccs1)N(Cc1cccnc1)C1CC1 the results were ALOX12 inh -3%.
For COc1cc(C=C(C#N)C(=O)c2ccccc2)cc(OC)c1OC the results were DT40 TDP1 no CPT -2%, HT1080NT lethal 11%, HT1080 IDH1KD tx 5%, IL-1B inflam inh 0, ALOX12 inh -14% and DT40 TDP1 CPT -4%.
For CC(C)NC(=O)c1cccc2c1-c1ccccc1C2=O the results were DT40 TDP1 no CPT 0%, HT1080NT lethal 3%, HT1080 IDH1KD tx 12%, IL-1B inflam inh -1, ALOX12 inh -2% and DT40 TDP1 CPT -16%.
For CCN(CC)S(=O)(=O)c1cccc(C(=O)Nc2ccccc2C(=O)Nc2ccc(Cl)cc2)c1 the results were DT40 TDP1 no CPT 18µM*, ALOX12 inh 6% and DT40 TDP1 CPT inconclusive.
`CC(=O)c1cccc(NC(=O)c2sc3nc4n(c(=O)c3c2C)CCCC4)c1` gave DT40 TDP1 no CPT -5%, HT1080NT lethal 10%, HT1080 IDH1KD tx 12%, IL-1B inflam inh -16, ALOX12 inh -2% and DT40 TDP1 CPT inconclusive.
COc1ccc(-c2nc(Cn3c(SCc4ccc(F)cc4)nc4cccnc43)c(C)o2)cc1 was read as DT40 TDP1 no CPT 2.6µM*, ALOX12 inh -5% and DT40 TDP1 CPT 2.9µM*.
Cc1ccsc1C(=O)N/N=C/C=C/c1ccccc1[N+](=O)[O-] was read as DT40 TDP1 no CPT inconclusive, HT1080NT lethal -7%, HT1080 IDH1KD tx -5%, IL-1B inflam inh -4, ALOX12 inh -14% and DT40 TDP1 CPT 21µM*.
CCOC(=O)CSC1=NC(=O)/C(=C/c2ccc(OC)cc2)S1 was read as DT40 TDP1 no CPT 1.3µM*, HT1080NT lethal inconclusive, HT1080 IDH1KD tx inconclusive, IL-1B inflam inh -86* and DT40 TDP1 CPT 1.5µM*.
CCc1ccc(-n2c(Cc3ccccc3)nnc2SCc2nc(-c3cccs3)no2)cc1 was read as DT40 TDP1 no CPT 16µM*, ALOX12 inh -28% and DT40 TDP1 CPT 23µM*.

Screens (PubChem)
